# According to article PMC11006913:
# Residue numbers refer to the chain shown, from its start.
# How the values were obtained:
# Experiment in all cases: PBM; 200 nM protein, PBS
# Details in all cases: dsDNA, one strand shown
# NKX2-5 [1] = molecular target: NKX2-5 (Homo sapiens, UniProt P52952 125-210, R139K)
# NKX2-4 [2] = molecular target: T1, NKX2-4 (Homo sapiens, UniProt Q9H2Z4 175-261, P217L)
# T1 sequence: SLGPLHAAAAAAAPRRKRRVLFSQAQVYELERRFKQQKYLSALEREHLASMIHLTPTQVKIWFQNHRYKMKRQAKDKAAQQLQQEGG
# NKX2-4 [3] = molecular target: T2, NKX2-4 (Homo sapiens, UniProt Q9H2Z4 175-261, T231S)
# T2 sequence: T1 sequence with L43P, T57S
# NKX2-4 [4] = molecular target: T3, NKX2-4 (Homo sapiens, UniProt Q9H2Z4 175-261)
# T3 sequence: T1 sequence with L43P
# NKX2-6 [5] = molecular target: T4, NKX2-6 (Homo sapiens, UniProt A6NCS4 118-204, R150C)
# T4 sequence: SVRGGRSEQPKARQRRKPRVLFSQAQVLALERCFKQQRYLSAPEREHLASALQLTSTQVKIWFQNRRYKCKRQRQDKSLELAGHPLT
# NKX2-6 [6] = molecular target: T5, NKX2-6 (Homo sapiens, UniProt A6NCS4 118-204)
# T5 sequence: T4 sequence with C33R
# NKX2-4 [7] = molecular target: T6, NKX2-4 (Homo sapiens, UniProt Q9H2Z4 175-261, R246Q)
# T6 sequence: T1 sequence with L43P, R72Q
# NKX2-6 [8] = molecular target: T7, NKX2-6 (Homo sapiens, UniProt A6NCS4 118-204, F151L)
# T7 sequence: T4 sequence with C33R, F34L
# NKX3-2 [9] = molecular target: NKX3-2 (Homo sapiens, UniProt P78367 192-278, P234S)
# NKX2-5 [10] = molecular target: NKX2-5 (Homo sapiens, UniProt P52952 125-210)
# NKX3-2 [11] = molecular target: NKX3-2 (Homo sapiens, UniProt P78367 192-278)
# Chain of NKX3-2 (Homo sapiens, UniProt P78367 192-278) (P78367 192-278): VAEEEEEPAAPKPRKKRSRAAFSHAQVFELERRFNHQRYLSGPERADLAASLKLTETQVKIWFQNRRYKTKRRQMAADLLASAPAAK
# Chain of NKX3-2 (Homo sapiens, UniProt P78367 192-278, P234S) (P78367 192-278 P234S): as the sequence (P78367 192-278) above, with P43S counted along it
# Chain of NKX2-5 (Homo sapiens, UniProt P52952 125-210) (P52952 125-210): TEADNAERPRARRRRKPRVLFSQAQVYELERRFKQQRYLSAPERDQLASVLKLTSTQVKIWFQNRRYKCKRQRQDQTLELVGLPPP
# Chain of NKX2-5 (Homo sapiens, UniProt P52952 125-210, R139K) (P52952 125-210 R139K): as the sequence (P52952 125-210) above, with R15K counted along it
Sequence,binding signal (NKX2-5 [1]),binding signal (NKX2-4 [2]),binding signal (NKX2-4 [3]),binding signal (NKX2-4 [4]),binding signal (NKX2-6 [5]),binding signal (NKX2-6 [6]),binding signal (NKX2-4 [7]),binding signal (NKX2-6 [8]),binding signal (NKX3-2 [9]),binding signal (NKX2-5 [10]),binding signal (NKX3-2 [11])
CACTTATG,"13 upbm affinity estimate (log intensity, higher = more binding, comparable within an allelic series)","12.6 upbm affinity estimate (log intensity, higher = more binding, comparable within an allelic series)","13 upbm affinity estimate (log intensity, higher = more binding, comparable within an allelic series)","12.5 upbm affinity estimate (log intensity, higher = more binding, comparable within an allelic series)","12.2 upbm affinity estimate (log intensity, higher = more binding, comparable within an allelic series)","13.8 upbm affinity estimate (log intensity, higher = more binding, comparable within an allelic series)","13.1 upbm affinity estimate (log intensity, higher = more binding, comparable within an allelic series)","11.2 upbm affinity estimate (log intensity, higher = more binding, comparable within an allelic series)","12.8 upbm affinity estimate (log intensity, higher = more binding, comparable within an allelic series)","13 upbm affinity estimate (log intensity, higher = more binding, comparable within an allelic series)","12.9 upbm affinity estimate (log intensity, higher = more binding, comparable within an allelic series)"
ATAAGTGC,"13 upbm affinity estimate (log intensity, higher = more binding, comparable within an allelic series)","12.7 upbm affinity estimate (log intensity, higher = more binding, comparable within an allelic series)","13.1 upbm affinity estimate (log intensity, higher = more binding, comparable within an allelic series)","12.6 upbm affinity estimate (log intensity, higher = more binding, comparable within an allelic series)","12.2 upbm affinity estimate (log intensity, higher = more binding, comparable within an allelic series)","13.8 upbm affinity estimate (log intensity, higher = more binding, comparable within an allelic series)","13.3 upbm affinity estimate (log intensity, higher = more binding, comparable within an allelic series)","11.4 upbm affinity estimate (log intensity, higher = more binding, comparable within an allelic series)","12.9 upbm affinity estimate (log intensity, higher = more binding, comparable within an allelic series)","12.9 upbm affinity estimate (log intensity, higher = more binding, comparable within an allelic series)","13 upbm affinity estimate (log intensity, higher = more binding, comparable within an allelic series)"
GGTACTTA,"13.1 upbm affinity estimate (log intensity, higher = more binding, comparable within an allelic series)","12.6 upbm affinity estimate (log intensity, higher = more binding, comparable within an allelic series)","13 upbm affinity estimate (log intensity, higher = more binding, comparable within an allelic series)","12.5 upbm affinity estimate (log intensity, higher = more binding, comparable within an allelic series)","12 upbm affinity estimate (log intensity, higher = more binding, comparable within an allelic series)","13.8 upbm affinity estimate (log intensity, higher = more binding, comparable within an allelic series)","13.1 upbm affinity estimate (log intensity, higher = more binding, comparable within an allelic series)","11 upbm affinity estimate (log intensity, higher = more binding, comparable within an allelic series)","12.8 upbm affinity estimate (log intensity, higher = more binding, comparable within an allelic series)","12.9 upbm affinity estimate (log intensity, higher = more binding, comparable within an allelic series)","12.8 upbm affinity estimate (log intensity, higher = more binding, comparable within an allelic series)"
ACCACTTG,"12.8 upbm affinity estimate (log intensity, higher = more binding, comparable within an allelic series)","12.6 upbm affinity estimate (log intensity, higher = more binding, comparable within an allelic series)","13 upbm affinity estimate (log intensity, higher = more binding, comparable within an allelic series)","12.5 upbm affinity estimate (log intensity, higher = more binding, comparable within an allelic series)","11.8 upbm affinity estimate (log intensity, higher = more binding, comparable within an allelic series)","13.5 upbm affinity estimate (log intensity, higher = more binding, comparable within an allelic series)","13.1 upbm affinity estimate (log intensity, higher = more binding, comparable within an allelic series)","10.7 upbm affinity estimate (log intensity, higher = more binding, comparable within an allelic series)","12.6 upbm affinity estimate (log intensity, higher = more binding, comparable within an allelic series)","12.6 upbm affinity estimate (log intensity, higher = more binding, comparable within an allelic series)","12.7 upbm affinity estimate (log intensity, higher = more binding, comparable within an allelic series)"
ACAAGTGG,"12.9 upbm affinity estimate (log intensity, higher = more binding, comparable within an allelic series)","12.6 upbm affinity estimate (log intensity, higher = more binding, comparable within an allelic series)","13.1 upbm affinity estimate (log intensity, higher = more binding, comparable within an allelic series)","12.5 upbm affinity estimate (log intensity, higher = more binding, comparable within an allelic series)","12 upbm affinity estimate (log intensity, higher = more binding, comparable within an allelic series)","13.7 upbm affinity estimate (log intensity, higher = more binding, comparable within an allelic series)","13.2 upbm affinity estimate (log intensity, higher = more binding, comparable within an allelic series)","10.8 upbm affinity estimate (log intensity, higher = more binding, comparable within an allelic series)","12.6 upbm affinity estimate (log intensity, higher = more binding, comparable within an allelic series)","12.8 upbm affinity estimate (log intensity, higher = more binding, comparable within an allelic series)","12.7 upbm affinity estimate (log intensity, higher = more binding, comparable within an allelic series)"
AAGTGGTA,"12.5 upbm affinity estimate (log intensity, higher = more binding, comparable within an allelic series)","12.4 upbm affinity estimate (log intensity, higher = more binding, comparable within an allelic series)","12.9 upbm affinity estimate (log intensity, higher = more binding, comparable within an allelic series)","12.3 upbm affinity estimate (log intensity, higher = more binding, comparable within an allelic series)","11.9 upbm affinity estimate (log intensity, higher = more binding, comparable within an allelic series)","13.4 upbm affinity estimate (log intensity, higher = more binding, comparable within an allelic series)","12.9 upbm affinity estimate (log intensity, higher = more binding, comparable within an allelic series)","10.7 upbm affinity estimate (log intensity, higher = more binding, comparable within an allelic series)","12.8 upbm affinity estimate (log intensity, higher = more binding, comparable within an allelic series)","12.5 upbm affinity estimate (log intensity, higher = more binding, comparable within an allelic series)","12.9 upbm affinity estimate (log intensity, higher = more binding, comparable within an allelic series)"
ACTTAAGT,"12.8 upbm affinity estimate (log intensity, higher = more binding, comparable within an allelic series)","12.5 upbm affinity estimate (log intensity, higher = more binding, comparable within an allelic series)","12.9 upbm affinity estimate (log intensity, higher = more binding, comparable within an allelic series)","12.4 upbm affinity estimate (log intensity, higher = more binding, comparable within an allelic series)","11.8 upbm affinity estimate (log intensity, higher = more binding, comparable within an allelic series)","13.7 upbm affinity estimate (log intensity, higher = more binding, comparable within an allelic series)","13 upbm affinity estimate (log intensity, higher = more binding, comparable within an allelic series)","11.2 upbm affinity estimate (log intensity, higher = more binding, comparable within an allelic series)","12.6 upbm affinity estimate (log intensity, higher = more binding, comparable within an allelic series)","12.9 upbm affinity estimate (log intensity, higher = more binding, comparable within an allelic series)","12.7 upbm affinity estimate (log intensity, higher = more binding, comparable within an allelic series)"
AGCACTTA,"12.9 upbm affinity estimate (log intensity, higher = more binding, comparable within an allelic series)","12.6 upbm affinity estimate (log intensity, higher = more binding, comparable within an allelic series)","13 upbm affinity estimate (log intensity, higher = more binding, comparable within an allelic series)","12.5 upbm affinity estimate (log intensity, higher = more binding, comparable within an allelic series)","12 upbm affinity estimate (log intensity, higher = more binding, comparable within an allelic series)","13.7 upbm affinity estimate (log intensity, higher = more binding, comparable within an allelic series)","13.1 upbm affinity estimate (log intensity, higher = more binding, comparable within an allelic series)","11.3 upbm affinity estimate (log intensity, higher = more binding, comparable within an allelic series)","12.9 upbm affinity estimate (log intensity, higher = more binding, comparable within an allelic series)","12.8 upbm affinity estimate (log intensity, higher = more binding, comparable within an allelic series)","12.9 upbm affinity estimate (log intensity, higher = more binding, comparable within an allelic series)"
CACTTGAG,"13.3 upbm affinity estimate (log intensity, higher = more binding, comparable within an allelic series)","12.9 upbm affinity estimate (log intensity, higher = more binding, comparable within an allelic series)","13.3 upbm affinity estimate (log intensity, higher = more binding, comparable within an allelic series)","12.8 upbm affinity estimate (log intensity, higher = more binding, comparable within an allelic series)","12.1 upbm affinity estimate (log intensity, higher = more binding, comparable within an allelic series)","14 upbm affinity estimate (log intensity, higher = more binding, comparable within an allelic series)","13.5 upbm affinity estimate (log intensity, higher = more binding, comparable within an allelic series)","11.3 upbm affinity estimate (log intensity, higher = more binding, comparable within an allelic series)",,"13.2 upbm affinity estimate (log intensity, higher = more binding, comparable within an allelic series)",
CCCACTTA,"13 upbm affinity estimate (log intensity, higher = more binding, comparable within an allelic series)","12.7 upbm affinity estimate (log intensity, higher = more binding, comparable within an allelic series)","13 upbm affinity estimate (log intensity, higher = more binding, comparable within an allelic series)","12.6 upbm affinity estimate (log intensity, higher = more binding, comparable within an allelic series)","12.2 upbm affinity estimate (log intensity, higher = more binding, comparable within an allelic series)","13.7 upbm affinity estimate (log intensity, higher = more binding, comparable within an allelic series)","13.1 upbm affinity estimate (log intensity, higher = more binding, comparable within an allelic series)","11.1 upbm affinity estimate (log intensity, higher = more binding, comparable within an allelic series)","13.2 upbm affinity estimate (log intensity, higher = more binding, comparable within an allelic series)","12.9 upbm affinity estimate (log intensity, higher = more binding, comparable within an allelic series)","13.2 upbm affinity estimate (log intensity, higher = more binding, comparable within an allelic series)"
